Measured values: PubChem BioAssay (NCI)
About 83,000 compounds went through this panel and 20% of them were active in at least one assay; those are over-represented in the sample as a whole.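 Note: values are percent growth. 100 is the growth of untreated cells, values between 100 and 0 indicate rising inhibition; between -100 and 0 indicates cell death.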 Unmarked numbers belong to inactive results. Calls of active or inactive are those of the source. Rule for the calls: active = growth percent below 10; inactive = the rest.

System: HL-60(TB) leukemia
Assay: NCI-60 one-dose screen, 48 h (100 = growth as untreated, 0 = no growth, -100 = all killed)
Settings: 10 µM unless noted

SMILES | growth
O=C(Nc1cccc(-n2cc(-c3ccncc3)c(-c3ccc(O)c(Cl)c3)n2)c1)c1ccc(N2CCOCC2)c(C(F)(F)F)c1 | -10.6% (active)
COc1ccc(-c2nc3sccn3c2-c2nc3c([nH]2)C(=O)c2ccccc2C3=O)cc1 | 94%
CC(=O)O[C@H]1CC[C@]2(C)[C@H]3CC=C4[C@@H]5CC(C)(C)CC[C@]5(C(=O)OCC(COC(=O)C(Cl)Cl)(COC(=O)C(Cl)Cl)NC(=O)C(Cl)Cl)CC[C@@]4(C)[C@]3(C)CC[C@H]2C1(C)C | 33.1%
CCCCCCCCCCCCCCCC(=O)OC[C@@]1(O)C[C@@]23CC[C@@H]4C(C)(C)[C@H](O)CC[C@@]4(C)[C@@H]2CC[C@H]1C3 | 101%
CCN(CC)c1ccc(/C=C/c2cc(C)c3ccccc3n2)cc1 | 59.1%
C(=N\Nc1nnn(Cc2ccccc2)n1)/c1ccccc1 | 5.57% (active)
CCCCCCCCCCCCCCCC[N+]1(CC)CCCC1 | -69.9% (active)
CC(=O)N[C@@H](CCC(N)=O)C(=O)O | 107%
O=C1CCc2c(sc3[nH]c(=S)n(-c4cc(C(F)(F)F)cc(C(F)(F)F)c4)c(=O)c23)C1 | -14.2% (active)
CN(CC(=O)N(Cc1ccc(C2CCCCC2)cc1)c1ccc(C(=O)NO)cc1)S(=O)(=O)c1c(F)c(F)c(F)c(F)c1F | 43.6%
C#Cc1ccc(-n2c(/C=C/c3cc(OC)cc(OC)c3)nc3ncccc3c2=O)cc1 | 68.1%
CCOC(=O)c1c(C)[nH]c2ccc(O)cc12 | 95.7%
N#Cc1c(-c2cccc(Cl)c2)cc(-c2cccc(F)c2)[nH]c1=O | -58.3% (active)
COc1ccc(Cn2cc(COc3ccc4c5ccnc(C)c5n(CCCc5ccccc5)c4c3)nn2)cc1 | -55.7% (active)
COc1ccc(C(=NN=C(N)N)c2ccc(OC)cc2)cc1 | 15.5%
C#C[C@@]1(O)[C@@H](CO)O[C@@H](n2ccc3c(N)ncnc32)[C@@H]1O | -25.5% (active)
Nc1c(C(=O)Nc2cccc3ccccc23)sc2nc3c(cc12)CCCC3 | -11.1% (active)
COc1cc(-c2nc3ccccc3s2)ccc1OCc1nc2n(n1)S(=O)(=O)c1ccccc1N2c1ccccc1 | 16.2%

SMILES | growth
Cc1cccc(NCS(=O)(=O)O)c1 | 103%
COc1ccc(-c2cc(-c3cc(-c4ccc(OC)cc4)nc(N)n3)nc(N)n2)cc1 | 83.6%
O=[N+]([O-])c1ccc(-c2cn3nc(-c4c[nH]c5ccccc45)sc3n2)cc1 | 95.3%
FC(F)(F)c1ccc2c(c1)Sc1ccccc1N2 | 72.6%
O=C1CN(CCN2CC(=O)N(Cc3ccccc3)C(=O)C2)CC(=O)N1Cc1ccccc1 | 97.7%
CON=C1C[C@]2(C[C@@H]3C[C@@H](C/C=C(\C)C[C@@H](C)/C=C/C=C4\CO[C@@H]5[C@H](O)C(C)=C[C@@H](C(=O)O3)[C@]45O)O2)O[C@H](/C(C)=C/C(C)C)[C@H]1C | -43.6% (active)
O=C(COc1cccc(/C=C2\CSc3ccccc3C2=O)c1)c1ccc(Cl)cc1 | -48% (active)
COc1cc(/C=C/c2cc(/C=C/c3ccc(O)c(OC)c3)n(C(=O)c3ccccc3Br)n2)ccc1O | -23.9% (active)
C/C(=C(/c1ccc(Cl)cc1)c1ccc(OCCN2CCCC2)cc1)c1ccccc1 | 70.4%
O=C1/C(=C/c2ccc(Oc3ccccc3)cc2)N=C(c2ccccc2)N1CCc1cccs1 | 86%
Nc1ccccc1NC(=O)c1ccc(-n2nc(-c3ccccc3)c3ccccc32)cc1 | -4.94% (active)
COc1ccc(NC(=O)c2ccc3c(c2)nc(-c2ccc(Cl)cc2)n3-c2cc(C(C)(C)C)[nH]n2)cc1 | 96.8%
CC(=O)Oc1ccccc1C(=O)N=C1[Se]CCN1C(=O)c1ccccc1OC(C)=O | -34.4% (active)
COc1ccc(Br)c(/C=C2\SC(=Nc3ccc(O)cc3)NC2=O)c1 | 76.6%
c1ccc2c(c1)Nc1cc3ccccc3cc1N2 | 7.75% (active)
CCOC(=O)C1=C(C)n2nc(CC#N)c(C#N)c2NC1c1ccc(CC)cc1 (stereo unspecified) | 115%
CC(C)[C@H]1CC[C@H]2[C@@H](CC[C@H]3[C@](C)(CN)CCC[C@]23C)C1 | 71.8%
COc1ccc(C(=O)/C(=N/Nc2ccccc2)c2ccc(OC)cc2)cc1 | 88.4%
